From paper PMC5540273 (PLoS ONE, 2017)

Legend:
Conditions in all cases: concentration: 1 μM, replicates: in singlicate; n = 1
PIKFYVE = system: PIKFYVE
PIM1 = system: PIM1
PIM2 = system: PIM2
PIM3 = system: PIM3
PIP5K1A = system: PIP5K1A
PIP5K1C = system: PIP5K1C
PIP5K2B = system: PIP5K2B
PIP5K2C = system: T1, PIP5K2C
T1 construct: gene PIP4K2C

PKAC-alpha = system: T2, PKAC-alpha
T2 construct: gene PRKACA

PKAC-beta = system: T3, PKAC-beta
T3 construct: gene PRKACB
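Note: KINOMEscan kinase panel screen.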

Row | Compound | %Inh (PIKFYVE) [%] | %Inh (PIM1) [%] | %Inh (PIM2) [%] | %Inh (PIM3) [%] | %Inh (PIP5K1A) [%] | %Inh (PIP5K1C) [%] | %Inh (PIP5K2B) [%] | %Inh (PIP5K2C) [%] | %Inh (PKAC-alpha) [%] | %Inh (PKAC-beta) [%]
1 | CC(C)(C)n1cnc2c(N)ncnc21 [SKF-97359] | 51 | 0 | 0 | 0 | 32 | 51 | 24 | 34 | 0 | 20
2 | Nc1nc(-c2ccc3c(N)n[nH]c3c2)cc(N2CCCC2)n1 [GSK2227430] | 0 | 20 | 0 | 0 | 0 | 26 | 0 | 0 | 0 | 0
3 | CCc1nc(-c2cccc(C)c2)c(-c2ccnc(NCc3ccccc3)c2)s1 | 0 | 21 | 0 | 25 | 0 | 14 | 38 | 0 | 0 | 0
4 | CCCCCc1nc2c(N)ncnc2n1CCCCC [SKF-97255] | 0 | 0 | 5 | 7 | 1 | 0 | 0 | 0 | 24 | 0
5 | O=C(c1ccc(-c2cc(-c3c[nH]nc3-c3ccccn3)ccn2)cc1)N1CCOCC1 [GW812171] | 0 | 24 | 0 | 15 | 0 | 0 | 0 | 67 | 0 | 3
